Data on 14 molecules can be found in PubChem BioAssay AID651650 (Sanford-Burnham Center for Chemical Genomics, 2012).

Chain of Neuropilin-1 (Homo sapiens) (O14786 whole entry, looked up): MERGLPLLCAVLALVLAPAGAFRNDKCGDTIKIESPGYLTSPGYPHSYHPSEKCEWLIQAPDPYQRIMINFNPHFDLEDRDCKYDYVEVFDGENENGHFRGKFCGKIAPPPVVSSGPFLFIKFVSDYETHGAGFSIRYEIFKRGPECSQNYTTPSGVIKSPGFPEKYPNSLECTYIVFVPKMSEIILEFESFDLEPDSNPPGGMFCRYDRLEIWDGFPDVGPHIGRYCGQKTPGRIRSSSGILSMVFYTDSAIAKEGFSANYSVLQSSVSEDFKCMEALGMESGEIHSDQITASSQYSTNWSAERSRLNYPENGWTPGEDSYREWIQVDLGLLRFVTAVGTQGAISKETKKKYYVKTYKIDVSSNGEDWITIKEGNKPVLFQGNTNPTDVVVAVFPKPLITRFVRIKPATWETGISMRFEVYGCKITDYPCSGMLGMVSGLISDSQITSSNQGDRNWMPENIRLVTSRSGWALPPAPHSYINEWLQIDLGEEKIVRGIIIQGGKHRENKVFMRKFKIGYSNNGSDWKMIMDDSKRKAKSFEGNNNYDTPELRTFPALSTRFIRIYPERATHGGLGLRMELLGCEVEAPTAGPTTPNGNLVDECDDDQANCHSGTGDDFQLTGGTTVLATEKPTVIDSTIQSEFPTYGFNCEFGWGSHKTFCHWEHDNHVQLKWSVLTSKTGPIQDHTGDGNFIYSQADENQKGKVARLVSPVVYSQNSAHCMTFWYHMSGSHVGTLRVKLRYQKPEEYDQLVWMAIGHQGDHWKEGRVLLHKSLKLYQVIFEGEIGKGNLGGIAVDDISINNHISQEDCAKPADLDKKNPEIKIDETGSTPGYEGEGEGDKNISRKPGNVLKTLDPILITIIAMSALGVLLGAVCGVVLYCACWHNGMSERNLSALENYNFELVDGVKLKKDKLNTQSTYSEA

The assay has as its target Neuropilin-1 (Homo sapiens) (UniProt O14786). Put plainly: blockers of CendR peptide binding to NRP-1 – biochemical, FP and AlphaScreen panel, dose response (AID 651650). The note with it: NRP-1 b1b2 / RPARPAR peptide binding, FP or AlphaScreen; run 1, at 100 µM (top of the series). For orientation: In Alpha technology, singlet oxygen from a donor bead excites a nearby acceptor bead.
For orientation: inhibition means the drop in the measured response relative to a control, in per cent. `Cc1ccc(C2(O)CCN3CCCCC32)cc1` (centres undefined): the inhibition was -5.87%.

Regarding `COC(=O)C1=C(c2ccc(F)cc2OCc2ccccc2)C[C@@H]2CC[C@H]1N2C(=O)NCCNC(C)=O`, the inhibition is 95.9%.

For the molecule `O=S(=O)(c1cc(Cl)cc(Cl)c1)N1Cc2cc(-c3ccccc3)ccc2-n2nncc2C1`, the inhibition was 13.6%.

As for `CC(=O)OC1CC[C@]2(C#N)[C@H]3CC[C@]4(C)[C@H](C5C=CC(=O)O5)CCC4(O)C3CCC2(O)C1` (some centres undefined), the inhibition came to 58.3%.

As to `Cc1ccc(Cn2nnnc2CN2CCC(n3nnc4ccccc43)CC2)cc1`, the inhibition is 15.9%.

With `CC1(C)CN=C(Nc2ccc(F)c(Cl)c2)S1`, the inhibition was 82.2%.

Take `C=CCN1C(=O)C2(C(C(=O)OCC)=C(N)Oc3ccccc32)c2c1c1ccccc1oc2=O` (centres undefined): the inhibition is 4.11%.

For `CCC1C2Cc3ccc(O)cc3C1(CC)CCN2C` (centres undefined), the inhibition was 3.24%.

`Cc1c(NP(=O)(C(C)(C)C)C(C)(C)C)c(=O)n(-c2ccccc2)n1C`: the inhibition turned out to be 31.8%.

Take `CCC(=NCCc1ccccc1)c1c(O)n(C2CCCCC2)c(=O)[nH]c1=O`: the inhibition was determined as 42.9%.

With `Cc1ccc(C(=O)C2CN3CCC2CC3)cc1` (centres undefined), the inhibition is 26.3%.

Consider `COC(=O)C1=C(c2cccc(C#N)c2)C[C@@H]2CC[C@H]1N2C(=O)NCCO`, for which the inhibition came out at 39.7%.

As for `O=C1C=CC(=O)C2C1C1(Cl)C(Cl)=C(Cl)C2(Cl)C1(Cl)Cl` (centres undefined), the inhibition came to 44.9%.

Take `CN1C[C@H](CO)C=C2c3cccc4[nH]cc(c34)C[C@H]21`: the inhibition stood at 51.6%.
